# From article PMC4336329 (PLoS ONE, 2015)
# Among all 310,000 compounds or so, about 14,000 (4.5%) showed an effect of 50% or more. The effect is printed as a negative number. Shown is part of a subset that was picked to be rich in strong results.
# Molecular target: human ether-à-go-go-related gene (hERG) potassium channel (human, UniProt Q12809)
# Assay: primary screen, population patch clamp on CHO cells stably expressing hERG; higher = less effect of the substance
# 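Note: peak tail current of the secondary pulse compared with the same well before compound.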
# human ether-à-go-go-related gene (hERG) potassium channel, sequence (Q12809 whole entry, looked up): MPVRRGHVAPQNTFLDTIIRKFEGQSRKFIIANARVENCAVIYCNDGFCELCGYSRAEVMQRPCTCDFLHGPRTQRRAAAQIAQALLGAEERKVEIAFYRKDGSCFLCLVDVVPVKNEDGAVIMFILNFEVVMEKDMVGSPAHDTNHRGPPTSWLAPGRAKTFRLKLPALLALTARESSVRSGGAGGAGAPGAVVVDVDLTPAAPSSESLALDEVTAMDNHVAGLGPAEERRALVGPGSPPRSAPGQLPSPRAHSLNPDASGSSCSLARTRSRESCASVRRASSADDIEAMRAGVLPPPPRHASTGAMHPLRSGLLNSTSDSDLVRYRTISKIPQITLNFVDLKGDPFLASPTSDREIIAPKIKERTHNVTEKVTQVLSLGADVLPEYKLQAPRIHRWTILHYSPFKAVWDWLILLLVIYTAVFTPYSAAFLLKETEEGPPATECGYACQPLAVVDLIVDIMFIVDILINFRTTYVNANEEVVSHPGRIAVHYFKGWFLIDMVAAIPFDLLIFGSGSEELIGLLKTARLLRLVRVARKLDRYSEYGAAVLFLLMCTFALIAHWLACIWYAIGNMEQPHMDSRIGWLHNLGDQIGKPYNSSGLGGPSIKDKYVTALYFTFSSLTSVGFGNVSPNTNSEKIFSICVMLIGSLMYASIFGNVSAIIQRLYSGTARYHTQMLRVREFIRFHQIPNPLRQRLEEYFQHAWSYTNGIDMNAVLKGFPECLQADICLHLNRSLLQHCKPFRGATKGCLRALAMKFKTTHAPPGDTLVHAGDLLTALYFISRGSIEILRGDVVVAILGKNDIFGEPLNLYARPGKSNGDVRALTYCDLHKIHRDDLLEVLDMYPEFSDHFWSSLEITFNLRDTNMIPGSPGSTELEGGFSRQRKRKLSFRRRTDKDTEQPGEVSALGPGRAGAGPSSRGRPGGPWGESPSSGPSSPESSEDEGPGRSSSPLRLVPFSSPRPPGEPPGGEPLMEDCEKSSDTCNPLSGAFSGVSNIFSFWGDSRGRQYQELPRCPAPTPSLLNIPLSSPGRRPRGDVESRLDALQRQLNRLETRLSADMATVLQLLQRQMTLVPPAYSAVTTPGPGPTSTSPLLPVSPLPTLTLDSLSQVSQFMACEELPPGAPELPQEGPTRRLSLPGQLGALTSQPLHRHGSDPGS
row,SMILES,"hERG current change (%, negative = inhibition) at 10uM [%]"
1,O=C1c2cccc3c(Nc4ccccc4Cl)c([N+](=O)[O-])cc(c23)C(=O)N1CCO,-22.8
2,Cc1ccc(OCCn2c(=O)sc3ccccc32)cc1,4.98
3,Cl.Nc1nc(N2CCCCC2)nc2ccccc12,-45.8
4,CCOc1ccc(-c2nnc(-c3ccccc3)n2-c2ccccc2)cc1,-18.8
5,CC(=O)Oc1ccc(/C=C(\NC(=O)c2ccco2)C(=O)Nc2ccc(C(C)=O)cc2)cc1,-26.2
6,CC(C)Cc1nnc(NC(=O)CCC(=O)NC2CC2)s1,21.9
7,CCOc1ccc(NC(=O)CN2CCN(CC(=O)Nc3ccc(Cl)c(C(F)(F)F)c3)CC2)cc1,-57
8,O=C(O)c1ccc(CNC(=O)c2ccc(S(=O)(=O)N3CCCCC3)cc2)cc1,-1.88
9,CCCn1cc(CN2CCC(Cc3cccc(F)c3)(C(=O)OCC)CC2)c(C)n1,-67.2
10,O=C(NNS(=O)(=O)c1ccc(F)cc1)c1ccc(O)cc1,9.17
11,CCN(CC)CCCN=Cc1c(-c2ccccc2)[nH]n(-c2nc3ccccc3s2)c1=O,-78.2
12,COc1ccccc1CCNC(C)CCc1ccc(O)cc1 (stereo not shown),-52.5
13,Cc1oc(-c2ccccc2Cl)nc1CN1CCCCC1CO (stereo not shown),-20.5
14,Cc1ccc(NC(=O)C2CCCN(c3ncnc4c3nc3n4CCCCC3)C2)nc1 (stereo not shown),-62.5
15,CC(C)C(=O)Nc1ccc(N2CCN(C)CC2)c(F)c1,14.2
16,COc1cccc(OC)c1C(=O)OCC(=O)N(C)c1ccccc1,7.96
17,COc1ccccc1Nc1nnc(SCC(=O)N2CCCC2=O)s1,-11.4
18,Cc1ccc(/C=C/C(=O)NCC2COc3ccccc3O2)o1 (stereo not shown),-18.2
19,CCN(CC(=O)NCc1ccc(F)cc1)C(=O)Cc1c(F)cccc1Cl,-37.6
20,O=C(CN1CCc2ccccc2C1)NCC(=O)Nc1ccc(F)cc1,13.5
21,O=C(C1CCC(CNS(=O)(=O)c2cccc3nsnc23)CC1)N1CCN(c2ccccn2)CC1 (stereo not shown),-53.9

row,SMILES,"hERG current change (%, negative = inhibition) at 10uM [%]"
1,O=c1c2ccccc2ncn1CCOCCOc1ccc([N+](=O)[O-])cc1,-64.3
2,O=C(NN1CCOCC1)c1ccc(F)cc1,1.47
3,COc1ccc([C@@H]2CC=C(C(=O)O)CN2S(=O)(=O)c2ccc(Cl)cc2)cc1,7.54
4,Cc1cc(S(=O)(=O)N2CCN(c3c(C)cccc3C)CC2)ccc1F,-4.1
5,COCC1CCCN(C(=O)c2ccc3oc(CCCc4ccccc4)nc3c2)C1 (stereo not shown),-16.2
6,O=C(/C=C/c1cccc(F)c1)N1CCN(c2ncccn2)CC1,7.29
7,CCOc1ccc(-c2csc3nc[nH]c(=O)c23)cc1,14.9
8,O=C(CCNS(=O)(=O)c1ccccc1C(F)(F)F)NCCCSc1ccccc1,-18.1
9,Cc1cccc(/C(N)=N/OC(=O)c2ccc(Br)o2)c1,11.7
10,Cc1ccc(O)c(C2=Nc3ccccc3N=C(c3cccc([N+](=O)[O-])c3)C2)c1,20.9
11,CC(=O)N(CCCCN1C(=O)c2ccccc2C1=O)c1ccc(C)cc1,-34.5
12,CN1CCN(c2nc(-c3ccccn3)nc3ccccc23)CC1,-51.4
13,CCCCN(CCCC)CC(O)Cn1c2ccccc2c(=O)c2ccccc21 (stereo not shown),-68
14,COc1ccccc1/C=C/CN1CCC(n2nccc2NC(=O)CCc2ccccc2)CC1,-86.1
15,Cc1nn(Cc2ccccc2)c(C)c1C(=O)O,-19.1
16,CCCOC(=O)c1ccc(NC(=O)Oc2ccccc2)cc1,3.21
17,CCOC(=O)c1c(C)sc(Sc2ccc(Cl)cc2[N+](=O)[O-])c1OC,11.3
18,Cc1ccc(Oc2cc(NN3CCCCC3)c([N+](=O)[O-])cc2[N+](=O)[O-])c([N+](=O)[O-])c1,-10.3
19,CCOc1ccc(/C=N/N2C(=O)C(CC(=O)Nc3ccc(F)cc3F)SC2=NC)cc1OC (stereo not shown),3.82
20,CCOc1ccc(NC(=O)CSc2nc3ccccc3c(=O)n2CCCC(=O)NCC2CCCO2)cc1 (stereo not shown),3.34
21,O=C(N/N=C/c1c(O)n(CCC2=CCCCC2)c(=S)[nH]c1=O)c1ccccc1,7.94

row,SMILES,"hERG current change (%, negative = inhibition) at 10uM [%]"
1,O=C(c1cnn(-c2ccccc2)c1-n1cccc1)N1CCN(C2CCCCC2)CC1,-67.2
2,O=c1cc(-c2ccc([N+](=O)[O-])cc2)c2cc3c(cc2[nH]1)OCCO3,-12
3,CC(C)Cc1cc(C(=O)N2CCN(C(c3ccccc3)c3ccccc3)CC2)no1,0.0803
4,COc1cccc(NC(=O)CN(C)C(=O)c2cc(S(=O)(=O)N3CCCCC3)ccc2Cl)c1,-34.7
5,COCCCN1C(=O)C(O)=C(C(=O)c2ccco2)C1c1ccccc1 (stereo not shown),21.3
6,COc1ccc(OC)c2[nH]c(=O)c(CCNS(=O)(=O)c3ccc(F)cc3)cc12,1.59
7,COc1ccc(CN(CCCN2CCOCC2)C(=O)Nc2cccc(Cl)c2)cc1OC,-39.3
8,O=C(NCCc1ccccc1)C1CCC(=O)N(CCCN2CCCC2=O)C1 (stereo not shown),5.82
9,Nc1nccnc1C(=O)OCC(=O)N1CCN(S(=O)(=O)c2ccc(Cl)cc2)CC1,-15.4
10,O=C(NCCC1CCCCN1S(=O)(=O)c1cccs1)C(=O)Nc1cccc(F)c1 (stereo not shown),-50.1
11,CC1CCc2cc(F)ccc2N1C(=O)C1(C)CC1(Cl)Cl (stereo not shown),4.51
12,Cc1cc(C)n(-c2nc3c(c(=O)[nH]c(=O)n3C)n2CC(O)COc2ccccc2C)n1 (stereo not shown),-31.9
13,CCOC(=O)c1nn(C23CC4CC(CC(C4)C2)C3)c2c1C(=O)N(c1ccc(C)cc1)C2=O,20.3
14,C/C=C/c1ccc(OCCCCNCc2ccco2)c(OC)c1.O=C(O)C(=O)O,-72.9
15,Cl.NS(=O)(=O)c1ccc(CCNCC#Cc2ccccc2)cc1,-21.6
16,O=C(O)CCCSc1nccn1-c1ccccc1,22.3
17,COc1cc(Br)c(-c2sc(Nc3ccccc3)n[n+]2-c2ccc(F)cc2)cc1OC.[Cl-],-37.1
18,CCNC(=O)N1CCC(c2nc3ccccc3s2)CC1,10.3
19,CC(=O)c1sc2nc(-c3ccc(C)cc3)c3c(c2c1N)CCCC3,2.68
